Laboratory results published in PubChem BioAssay.
Active and inactive are the calls of the source.

Key:
[1] = tested on: Human papillomavirus type 1a protein E7 (residues 44-93); experiment: small molecules binding HPV E7 44-93 – biochemical, small-molecule microarray, residues 44-93, 635 nm fluorescence, primary screen (AID 1108); conditions: fluorescence 635 nm, higher = more signal;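 also: E7 fragment applied at 1 µg/mL in TBST for 1 h at 4 C; score combines spot fluorescence with its signal to noise ratio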
[2] = hepatitis C replication reporter changes, two-sided – Huh7 cells, luciferase reporter, HCV replication inhibitor project, primary screen (AID 1109); conditions: Huh7 HCV replicon luciferase reporter, 48 h; higher = more signal;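 also: huh7 hepatoma cells harbouring a luciferase neomycin HCV replicon reporter; luciferase luminescence as measure of HCV replicon replication; test concentration not given here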
[3] = molecular target: Left-right determination factor 2 (Homo sapiens) (UniProt O00292); experiment: small molecules binding LEFTY2 protein – biochemical, small-molecule microarray, 635 nm fluorescence scan, primary screen (AID 1110); conditions: higher = more signal
Chain of Left-right determination factor 2 (Homo sapiens) (O00292 whole entry, looked up): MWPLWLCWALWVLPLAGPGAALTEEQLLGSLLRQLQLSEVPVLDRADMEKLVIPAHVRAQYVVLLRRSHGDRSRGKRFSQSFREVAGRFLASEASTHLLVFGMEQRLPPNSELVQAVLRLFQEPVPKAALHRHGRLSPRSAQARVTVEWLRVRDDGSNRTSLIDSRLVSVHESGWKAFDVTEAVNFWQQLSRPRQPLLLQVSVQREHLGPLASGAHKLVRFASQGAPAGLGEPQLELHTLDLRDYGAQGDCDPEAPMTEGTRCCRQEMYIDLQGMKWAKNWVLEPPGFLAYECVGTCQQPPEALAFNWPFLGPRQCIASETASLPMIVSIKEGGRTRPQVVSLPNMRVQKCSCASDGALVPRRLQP

[4] = molecular target: Calmodulin-1 (Homo sapiens) (UniProt P0DP23); experiment: small molecules binding calmodulin-1 with EGTA – biochemical, small-molecule microarray, Cy5-labelled CALM1, profiling panel (AID 1111); conditions: Cy5-CALM1 binding fluorescence, higher = more signal;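 also: labelled calmodulin applied in Tris saline Tween buffer holding calcium plus EGTA and DTT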
[5] = molecular target: Calmodulin-1 (Homo sapiens) (UniProt P0DP23); experiment: small molecules binding Ca-loaded calmodulin-1 – biochemical, small-molecule microarray, Cy5-labelled CALM1, plus calcium, artefact control for SMM control-protein annotation, profiling panel (AID 1112); conditions: Cy5-CALM1 binding fluorescence, higher = more signal;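 also: score merges spot fluorescence with signal to noise from triplicate slides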
[6] = probe aWnt5a binding to arrayed compounds – biochemical, biotinylated probe, 635/667 nm fluorescence, primary screen (AID 1113); conditions: small-molecule microarray, higher = more signal;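 also: score merges 667 nm fluorescence intensity with signal-to-noise per printed feature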
[7] = probe aShh binding to arrayed compounds – biochemical, biotinylated probe, 635/667 nm fluorescence, primary screen (AID 1114); conditions: small-molecule microarray, higher = more signal;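 also: probe is biotin-labelled aShh protein from a stem cell growth factor screen; measures binding of labelled protein to compounds printed on the slide; score merges feature fluorescence at 667 nm with signal-to-noise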
[8] = probe aNog binding to arrayed compounds – biochemical, biotinylated probe, 635/667 nm fluorescence, primary screen (AID 1115); conditions: small-molecule microarray, higher = more signal;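 also: probe is biotinylated aNog protein used at 0.15 µg/mL for 1 h at 4 C; z-score combines 667 nm fluorescence of each spot with its signal to noise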
[9] = molecular target: Torsin-1A-interacting protein 1 (Homo sapiens) (UniProt Q5JTV8); experiment: compound microarray binding of lysate hLAP1 – cell lysate, small-molecule microarray, COS7 lysate, 635/667 nm fluorescence, primary screen (AID 1116); conditions: 635 nm fluorescence, higher = more signal
Chain of Torsin-1A-interacting protein 1 (Homo sapiens) (Q5JTV8 whole entry, looked up): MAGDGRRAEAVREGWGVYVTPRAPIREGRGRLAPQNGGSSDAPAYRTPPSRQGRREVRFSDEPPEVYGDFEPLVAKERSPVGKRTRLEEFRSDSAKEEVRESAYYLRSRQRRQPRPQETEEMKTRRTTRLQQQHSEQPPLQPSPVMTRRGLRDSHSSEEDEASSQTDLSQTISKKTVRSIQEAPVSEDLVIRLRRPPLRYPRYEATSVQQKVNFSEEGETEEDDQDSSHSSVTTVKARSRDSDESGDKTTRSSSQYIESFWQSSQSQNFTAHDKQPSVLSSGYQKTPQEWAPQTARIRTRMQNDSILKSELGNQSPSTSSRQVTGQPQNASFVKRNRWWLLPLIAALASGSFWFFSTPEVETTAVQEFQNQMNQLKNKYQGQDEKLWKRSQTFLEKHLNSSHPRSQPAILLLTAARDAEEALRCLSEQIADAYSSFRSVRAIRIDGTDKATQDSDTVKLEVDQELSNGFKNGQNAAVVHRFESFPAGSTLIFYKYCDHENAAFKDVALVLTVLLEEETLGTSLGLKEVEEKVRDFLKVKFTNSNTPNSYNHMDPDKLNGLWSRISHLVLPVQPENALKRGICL

[10] = molecular target: Alpha-bungarotoxin (Bungarus multicinctus) (UniProt P60615); experiment: compounds binding labelled alpha-BTX control protein – biochemical, small-molecule microarray, Alexa647 label, 635/667 nm fluorescence, artefact control for SMM control protein annotation, profiling panel (AID 1117); conditions: alpha-BTX-A647 binding fluorescence, higher = more signal
Chain of Alpha-bungarotoxin (Bungarus multicinctus) (P60615 whole entry, looked up): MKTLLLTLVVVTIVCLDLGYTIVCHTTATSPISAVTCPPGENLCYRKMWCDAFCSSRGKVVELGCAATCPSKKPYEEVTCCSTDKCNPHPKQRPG

Albumin (Bos taurus) = Albumin (Bos taurus) (UniProt P02769); experiment: compounds binding labelled BSA control protein – biochemical, small-molecule microarray, Alexa647 label, 635/667 nm fluorescence, artefact control for SMM control protein annotation, profiling panel (AID 1118); conditions: BSA-A647 binding, fluorescence 635 nm, higher = more signal;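 also: score merges 667 nm emission intensity and signal-to-noise per printed compound spot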
Chain of Albumin (Bos taurus) (P02769 whole entry, looked up): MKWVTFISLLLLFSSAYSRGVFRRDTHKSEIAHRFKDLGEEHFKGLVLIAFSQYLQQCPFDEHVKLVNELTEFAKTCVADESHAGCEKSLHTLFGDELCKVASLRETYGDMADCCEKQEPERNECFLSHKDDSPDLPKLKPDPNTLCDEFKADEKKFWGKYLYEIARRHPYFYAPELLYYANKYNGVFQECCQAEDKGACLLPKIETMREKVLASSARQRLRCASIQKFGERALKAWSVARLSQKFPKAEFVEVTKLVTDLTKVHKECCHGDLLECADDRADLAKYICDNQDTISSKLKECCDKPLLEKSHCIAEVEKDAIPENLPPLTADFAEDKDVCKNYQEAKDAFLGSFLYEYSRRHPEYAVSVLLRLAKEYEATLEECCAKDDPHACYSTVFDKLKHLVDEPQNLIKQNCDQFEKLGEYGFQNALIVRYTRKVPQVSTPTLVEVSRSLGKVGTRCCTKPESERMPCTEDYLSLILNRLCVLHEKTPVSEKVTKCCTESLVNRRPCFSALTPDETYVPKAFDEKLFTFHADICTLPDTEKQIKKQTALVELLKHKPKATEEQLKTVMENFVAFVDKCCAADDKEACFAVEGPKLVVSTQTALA

[11] = probe aXIP binding to arrayed compounds – biochemical, NeuroSMM set, 635/667 nm fluorescence, primary screen (AID 1119); conditions: small-molecule microarray, higher = more signal, called active from +8 up or from −8 down;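 also: probe is the protein aXip251-270 applied at 1 µg/mL to compound-printed slides; binding of probe to printed compounds measured as 667 nm fluorescence plus signal to noise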
[12] = probe aNOTCH3 binding on compound microarray – biochemical, small-molecule microarray, 635/667 nm fluorescence, primary screen (AID 1120); conditions: higher = more signal;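 also: probe is a biotin-tagged antibody raised against NOTCH3 rather than NOTCH3 protein; score merges spot fluorescence near 667 nm with spot signal to noise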
[13] = probe aNOTCH2 binding on compound microarray – biochemical, small-molecule microarray, 635/667 nm fluorescence, primary screen (AID 1121); conditions: higher = more signal;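 also: score merges feature fluorescence read at 667 nm with its signal to noise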
[14] = molecular target: Carbonic anhydrase 2 (Homo sapiens) (UniProt P00918); experiment: compounds binding carbonic anhydrase 2 – biochemical, small-molecule microarray, Alexa647-labelled CAII, profiling panel (AID 1122); conditions: CAII-A647 binding fluorescence, higher = more signal
[15] = COS7 lysate on small-molecule microarray, probe aHis, 635 nm (AID 1123); conditions: COS7 cell lysate, fluorescence, higher = more signal;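 also: z-score combines 667nm fluorescence intensity with signal-to-noise per printed compound spot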
[16] = probe aLAP1 signal on lysate-treated microarray – cell lysate, small-molecule microarray, COS7 lysate, primary screen (AID 1124); conditions: probe aLAP1, fluorescence, higher = more signal;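 also: lysate comes from COS7 cells expressing LAP1 and is applied at 0.3 µg/mL; score merges spot fluorescence near 667 nm with signal-to-noise over triplicate slides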
Sam68 (KHDRBS1) = experiment: compounds binding KHDRBS1 protein – biochemical, small-molecule microarray, 635 nm fluorescence, primary screen (AID 1125); conditions: higher = more signal;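 also: score merges 667 nm channel intensity with signal to noise over triplicate slides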
[17] = tested on: Chordin-like protein 2 (CHRDL2); experiment: compounds binding chordin-like 2 – biochemical, small-molecule microarray, 635 nm fluorescence, primary screen (AID 1126); conditions: fluorescence 635 nm, higher = more signal;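 also: printed compound slides probed with Chrdl2 protein at 4 µg/mL for 1 h at 4 C; score merges 667 nm emission intensity with signal to noise over three replicate slides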
[18] = molecular target: Concanavalin-A (Canavalia ensiformis) (UniProt P02866); experiment: compounds binding concanavalin A lectin – biochemical, small-molecule microarray, Alexa647 label, 635 nm, artefact control for SMM control protein annotation, primary screen (AID 1127); conditions: ConA-A647 binding fluorescence, higher = more signal;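 also: z combines 667 nm emission intensity with signal-to-noise across three replicate slides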
Chain of Concanavalin-A (Canavalia ensiformis) (P02866 whole entry, looked up): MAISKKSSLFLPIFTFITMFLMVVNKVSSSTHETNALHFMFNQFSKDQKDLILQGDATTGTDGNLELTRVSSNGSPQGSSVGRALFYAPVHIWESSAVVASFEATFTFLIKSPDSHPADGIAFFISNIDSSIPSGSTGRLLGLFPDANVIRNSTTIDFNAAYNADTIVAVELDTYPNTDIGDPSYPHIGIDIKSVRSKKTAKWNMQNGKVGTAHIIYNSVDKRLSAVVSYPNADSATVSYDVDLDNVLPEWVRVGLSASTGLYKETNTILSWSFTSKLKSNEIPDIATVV

| Compound | composite z-score [1] | z-score [2] | composite z-score [3] | composite z-score [4] | composite z-score [5] | composite z-score [6] | composite z-score [7] | composite z-score [8] | composite z-score [9] | composite z-score [10] | composite z-score (Albumin (Bos taurus)) | composite Z-score [11] | composite z-score [12] | composite z-score [13] | composite z-score [14] | composite z-score [15] | composite z-score [16] | composite z-score (Sam68 (KHDRBS1)) | composite z-score [17] | composite z-score [18] |
| --- | --- | --- | --- | --- | --- | --- | --- | --- | --- | --- | --- | --- | --- | --- | --- | --- | --- | --- | --- | --- |
| O=C1C[C@@H](O)[C@@H](O)[C@@H]2[C@@H]3C(=O)N(Cc4ccc5c(c4)OCO5)C(=O)[C@@H]3CC[C@@H]12 | -0.0301 | -0.644 | 0.796 | -0.504 | -0.56 | -0.0405 | 0.0278 | -0.239 | 0.441 | 0.0541 | 0.295 | 0.856 (inactive) | -0.0146 | -0.0938 | 0.229 | 0.0971 | -0.0553 | 0.507 | 0.558 | 0.492 |
| C[C@@H]1CC[C@H]2C(=O)O[C@H](COc3ccc(C(C)(C)C)cc3)CN2[C@H]1c1ccc(Br)cc1 | -0.387 | 0.0366 | 0.113 | -0.11 | 0.347 | 0.721 | -0.415 | -0.514 | -0.15 | 0.323 | 0.673 | 0.458 (inactive) | -0.0716 | 0.0776 | -0.113 | -0.231 | 0.157 | -0.734 | 0.0828 | -0.212 |
| CCCCCCc1nc(CCCc2cc3c(c(CCCCCC)n2)[Si](C(C)C)(C(C)C)O[C@H]3c2ccccc2)cc2c1[Si](C(C)C)(C(C)C)O[C@H]2c1ccccc1 | 0.15 | -0.904 | 0.109 | 0.146 | -0.021 | -0.148 | -0.0626 | -0.213 | -0.0561 | 0.181 | -0.27 | 0.248 (inactive) | -0.0284 | -0.14 | -0.156 | -0.0088 | -0.0919 | -0.14 | -0.0538 | 0.314 |
| CCCC[C@@H](O)C1=C(C)C[C@H]2C(=O)N(Cc3ccccc3)C(=O)[C@H]2[C@H]1CO | -0.101 | 0.156 | 0.521 | -0.349 | -0.611 | -0.0478 | -0.0553 | -0.158 | 0.503 | -0.227 | 0.0852 | -0.041 (inactive) | -0.0175 | -0.133 | -0.215 | -0.377 | 0.0292 | 0.241 | 0.538 | 0.321 |
| CC1CC/C=C\[C@H]2OC34C=CCN(Cn5nnc6ccccc65)C(=O)[C@H]3N(CCO)C(=O)[C@@H]4C2C(=O)O1 (stereo not given in full) | -0.487 | -0.505 | -0.28 | -0.614 | 0.383 | -0.147 | -0.291 | -0.256 | 2 | -0.118 | 1.13 | 1.12 (inactive) | -0.319 | -0.15 | 0.942 | 2.59 | 1.06 | 0.0381 | -1.62 | -0.903 |
| COCCOC(=O)N1C(=O)[C@@]2(c3cc(C#Cc4ccc(OC)cc4)ccc31)[C@H](c1ccc(O)cc1)N1[C@H](c3ccccc3)[C@H](c3ccccc3)OC(=O)[C@H]1[C@@H]2C(N)=O | 1.44 | -2.02 | 0.599 | 1.06 | -0.139 | 0.0045 | 0.149 | -0.694 | 0.743 | 1.16 | 0.595 | 0.0583 (inactive) | 0.357 | -0.108 | 0.48 | 1.52 | 0.364 | 1.29 | 0.356 | 1.12 |
| Cc1cc(C)c(-c2cc([C@H](C)ON=C3[C@H]4CCn5c(=O)n(-c6ccccc6)c(=O)n5[C@H]4[C@H](O)[C@@H]4O[C@H]34)on2)c(C)c1 | 0.548 | -4.92 | 0.59 | 0.0681 | -0.386 | 0.0559 | 0.184 | -0.0554 | 0.441 | 0.322 | 0.652 | -0.853 (inactive) | 0.125 | -0.205 | 0.311 | 0.486 | 0.0647 | 0.416 | 0.231 | 0.706 |
| O=C1[C@H]2[C@H]3[C@H](O)[C@H](O)CC(=NO[C@@H]4O[C@H](CO)[C@@H](O)[C@H](O)[C@H]4O)[C@@H]3CC[C@H]2C(=O)N1c1ccc(F)cc1F | 0.343 | 0.434 | 0.428 | -0.364 | -0.561 | -0.12 | 0.284 | -0.349 | 0.467 | 0.161 | 0.241 | -0.836 (inactive) | -0.0612 | -0.104 | -0.0947 | -0.0596 | 0 | 0.465 | 0.426 | 0.262 |
| CC(CCN1CCCCc2nc(C)c(C)cc21)=NOC(C)CN1CCCCc2nc(C)c(C)cc21 (stereo not given) | 1.41 | -2.95 | 1.45 | 0.447 | -0.788 | -0.096 | -0.0709 | -0.0762 | 0.201 | 1.23 | 0.845 | 0.833 (inactive) | 0.284 | -0.0131 | 0.503 | 1.12 | 0.858 | 1.3 | 1.25 | 0.898 |
| CO[C@H]1COC(=O)CC=C[C@H](C)[C@@H](NS(=O)(=O)c2ccc(C)cc2)COC(=O)CC=C[C@@H]1C | 0.0839 | -1.72 | 0.694 | -0.46 | -0.521 | -0.0738 | -0.13 | 0.0613 | 0.37 | -0.153 | -0.498 | -0.38 (inactive) | -0.0436 | -0.151 | -0.0698 | -0.51 | 0.216 | 0.165 | 0.713 | -0.408 |
| COC(=O)[C@]1(CO)N=C(c2ccc(OCCCO)cc2)O[C@@H]1c1ccccc1N=[N+]=[N-] | 0.812 | 0.411 | 0.274 | -0.323 | -0.629 | 0.0189 | -0.226 | -0.215 | 1.6 | -0.0978 | -1.02 | 1.73 (inactive) | -0.112 | -0.0629 | 0.771 | 4.01 | 0.758 | 1.29 | 0.94 | 0.545 |
